# ERG-DNA inh: ERG Ets/DNA interaction inhibition | P11308 | fluorescence polarization, His-ERG Ets domain / labelled DNA | Potency, µM (highest dose often 76.9 µM), usual class: inhibitors | 370,000 tested, 0.028% active; active = well fitted inhibition curve with a large enough effect in the polarisation, with a control signal flat; inconclusive = small, poorly fitted or top-dose-only effect, or effect the other way, or a change in a side signal; inactive = no such curve, though single readings can be large or run the other way; the % refers to the polarisation;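 note: polarization taken with two DNA probes labelled with fluorescein and Texas red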
# Target sequence (P11308 whole entry, looked up, the tested form may be a part): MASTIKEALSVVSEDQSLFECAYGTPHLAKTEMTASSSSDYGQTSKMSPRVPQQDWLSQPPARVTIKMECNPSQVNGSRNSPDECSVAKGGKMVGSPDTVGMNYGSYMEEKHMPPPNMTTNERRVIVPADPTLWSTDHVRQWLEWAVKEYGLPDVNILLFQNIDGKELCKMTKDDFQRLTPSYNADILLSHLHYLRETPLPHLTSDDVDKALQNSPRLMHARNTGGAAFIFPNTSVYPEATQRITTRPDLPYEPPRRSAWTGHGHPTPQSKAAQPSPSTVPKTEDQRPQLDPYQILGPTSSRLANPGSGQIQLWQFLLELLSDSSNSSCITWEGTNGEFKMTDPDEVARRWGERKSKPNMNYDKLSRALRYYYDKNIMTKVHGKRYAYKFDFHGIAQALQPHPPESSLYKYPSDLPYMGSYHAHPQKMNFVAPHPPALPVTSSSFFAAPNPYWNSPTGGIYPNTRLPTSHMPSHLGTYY
#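 His-tagged ERG Ets domain (1 uM in the protein solution; 300mM KCl, 50mM Tris-HCl, 1mM EDTA, 1mM DTT, pH 7.5) received compound, then a probe mix of 5 nM fluorescein-DNA and 100nM Texas-615-DNA. Fluorescence polarization was read for both dyes.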
# RORgamma inh: ROR gamma (mouse) transcription inhibition. P51450. Drosophila S2 Gal4-RORgamma UAS-luciferase reporter, 20 h. 310,000 tested, 5.4% active. Potency, µM (titrated, usually from 53.6 µM), hits mostly inhibitors. AID 2551; note: nearly all actives have a fitted effect of over 60% in size
#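 Compounds are pin-transferred onto Drosophila Schneider cells expressing a copper-inducible Gal4–ROR gamma transactivation domain fusion. After 1 hr, copper sulfate is added to 700 uM final; luciferase is read 20 hr later.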
# a7 integrin act: activates integrin-mediated alleviation for muscular dystrophy. Potency, µM (top dose mostly 38.3 µM), most hits filed as activators. 350,000 tested, 0.064% active. alpha7betagal myoblasts, beta-gal FDG fluorescence, 48 h; note: nearly all actives have a fitted effect of over 60% in size
#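 Alpha7betagal+/- myoblasts (passage 13) were plated 16-24 hr, then exposed to compounds (1:260 dilution of DMSO stock) for 48 hours at 37C. After MPER lysis, β-galactosidase reporter activity was read as FDG fluorescence (ex 480/em 540) after 30 minutes.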
# Gal4-VP16 FLuc: counter-screen for ROR gamma inhibitors: Gal4-VP16 reporter; Drosophila S2 Gal4-VP16 UAS-luciferase, luminescence, 20 h; Potency, µM (series often up to 53.6 µM), usual class: inhibitors; 310,000 tested, 3.5% active; AID 2546;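 note: Gal4-VP16 expression switched on by copper sulfate through the metallothionein promoter; nearly all actives have a fitted effect of over 50% in size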
# Giardia kill: kills Giardia lamblia; Giardia lamblia trophozoite viability; activity change, % at 7.66 µM, hits read low; 340,000 tested, 0.15% active; in the data active = activity change below about -80%; inconclusive = between about -30% and that limit;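 note: parasites exposed to compound for two days anaerobically before the ATP read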
#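 Giardia trophozoites, 100 cells per well, were exposed to compounds for 48 hrs at 37 deg C under anaerobic conditions; viability was then read as ATP content by bioluminescence after 15-30 min at room temperature.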
# A number is an active result; n = inactive; u = inconclusive; x = no result shown; ! = not confirmed by another sample; [ ] = remark or other dose. Many of the other results were omitted from the sample, so hits are more common in it than they were. Unless noted, calls come from the whole dose curve; as a rule, active = well fitted curve in the direction sought with a large enough effect; inconclusive = small, poorly fitted or top-dose-only effect, or another doubt; inactive = no such curve, though single readings can be large; an effect the other way counts as inactive or inconclusive.
SMILES,ERG-DNA inh,RORgamma inh,a7 integrin act,Gal4-VP16 FLuc,Giardia kill
CC(=O)NC(=S)Nc1ccc(S(=O)(=O)Nc2ncccn2)cc1,n,n,n,n,n
C=CCn1c(-c2cc(OC)c(OC)c(OC)c2)n[nH]c1=S,n,u,n,u,n
CCCN(Cc1ccccc1)C(=S)Nc1ccc(F)cc1,n,15.8µM,n,n,n
Cc1nn(Cc2ccc(C(=O)NC(C)(C)C)o2)c(C)c1Br,n,u,n,10µM,n
CC(=O)Nc1ccc(S(=O)(=O)Oc2cccc(N3C(=O)C4CC=CCC4C3=O)c2)cc1 (centres undefined),n,n,n,n,n
Cn1c(NN)nc2sc3c(c2c1=O)CC(C)(C)OC3,x,1.4µM,n,3.5µM,n
COc1ccccc1/C=N/OCc1cc(C(C)=O)ccc1OC,n,n,n,n,n
C=CCNC(=S)N1CCN(c2ncc(C(F)(F)F)cc2Cl)CC1,n,n,n,n,n
O=C1C=CC2=C3c4cc(O)c(O)cc4C[C@@]3(O)COC2=C1,x,n,x,n,x
CCNC(=S)NNC(=O)c1cc(-c2cccc(C)c2)nc2ccccc12,n,3.55µM,n[7.66 µM],8.91µM,n
CCOC(=O)C1(C)Oc2ccccc2C(C(=O)OC)=C1C(=O)OC (centres undefined),n,n,n,n,n
O=C(N/N=C/c1ccccc1)C(O)c1ccccc1 (centres undefined),n,n[1.91 µM],n,n,n
CC1CCN(CCCn2c(=S)[nH]c3c(sc4ccccc43)c2=O)CC1,n,11µM,n,n,n
Clc1ccc(-c2cc(-c3nnc4n3CCCCC4)c3ccccc3n2)cc1,n,u,n,3.2µM,n
Cc1c(Cl)cccc1-n1c(SCC(=O)NCc2ccccc2)nc2n[nH]c(C)c2c1=N,n,x,x,x,x
COc1ccc(CN(C(=O)c2cc3ccccc3oc2=O)C2CCS(=O)(=O)C2)cc1OC (centres undefined),n,n,n,n,n
COc1cccc(CCc2ccccc2OCC[C@@H]2C[C@@H](O)CN2C)c1,x,7.1µM,x,n,x
COC(=O)[C@@]1(Cc2ccc(OC)cc2)[C@H]2c3cc(C(=O)N4CCCC4)n(CCF)c3C[C@H]2CN1C(=O)c1ccccc1,x,n,x,n,x
Cc1cc(C)nc(NS(=O)(=O)c2ccc(CC(C)C)cc2)c1,n,n,n,n,n
C=CCOc1ccc(C(c2c(C(=O)O)[nH]c3ccccc23)c2c(C(=O)O)[nH]c3ccccc23)cc1,35.5µM,n,n,n,n
COc1ccc(CCN(C)C(=S)NC(=O)c2ccc(F)cc2Cl)cc1OC,n,1.58µM,n,3.98µM,n
Cc1c(C2(O)CCCCC2)[nH]c2ncccc12,n,x,n,x,n
CCCCC(=O)Nc1ccc(C(=O)N(CC)c2ccccc2C)cc1,n,2.2µM,n,n,n
Cc1ccc2c(c1)N(C(=O)N1CCC(C(=O)NC3CCCCCC3)CC1)CCO2,n,x,x,x,x
CCOC(=O)c1nnc(-c2ccccc2)nc1Oc1ccc(Cl)cc1,n,20µM,n,10µM,n
SMILES,ERG-DNA inh,RORgamma inh,a7 integrin act,Gal4-VP16 FLuc,Giardia kill
CCOc1ccccc1NC(=O)c1c(NC(=O)CCC(=O)O)sc2c1CCCCC2,n,10µM,n,u,n
CCSc1cnc(-c2ccccc2)n1CC,x,12.6µM,n,n,n
CCNC(=S)NCc1ccc2c(c1)OCO2,n,n,n,n,n
COc1ccc2c(c1)O[C@@H](c1cccc(C(F)(F)F)c1)[C@H](OC(=O)NC1CCCC1)C2=O,x,n,x,n,x
CCOC(=O)c1c(NC(=S)Nc2ccccc2)sc2c1CCN(CCc1ccccc1)C2,x,n,x,n,x
Brc1ccc2[nH]c3c(N4CCc5ccccc5C4)ncnc3c2c1,n,n,n,n,n
COc1ccc(OCc2nc3c4cc(OC)c(OC)cc4nc(=S)n3[nH]2)cc1,n,0.4µM,n,0.71µM,n
Cc1cc(C)nc(-n2nc(C)cc2NC(=O)CN2CCc3ccccc3C2)n1,n,0.79µM,n,2.8µM,n
COc1ccc(C/C(C)=N/NC(=S)Nc2ccccc2)cc1,n,20µM,n,u,n
Cc1ccnc(Nc2nc(-c3ccc(O)cc3O)cs2)c1,n,0.708µM,n,2.24µM,n
CCOc1ccccc1NC(c1nnc(-c2ccccc2)o1)c1ccc(F)cc1Cl (centres undefined),n,x,x,x,x
O=C(NNC(=S)Nc1ccccc1)c1cc(-c2cccnc2)nc2ccccc12,n,n,n,n,n
C=CCn1c(=NC(=O)c2ccc(S(=O)(=O)N3CCc4ccccc4C3)cc2)sc2cc(S(N)(=O)=O)ccc21,n,n,n,n,n
CC(C)Sc1cc(Cl)nc(NC(=O)Nc2ccccc2)n1,n,n,u,n,n
C=C(C)C(O)/C=C/c1ccccc1OC (centres undefined),x,n[10 µM],x,n[10 µM],x
C[C@]12CCC(O)CC1=CCC1C2CC[C@]2(C)/C(=N\NC(N)=S)CCC12 (some centres undefined),n,13µM,n,n,n
Cn1cccc1/C=C1\SC(=O)N(c2ccc(O)cc2)C1=O,n,2.8µM,n,n,n
Cc1ccc(NC(=O)COc2ccc(Br)cc2CO)cc1S(=O)(=O)N1CCOCC1,n,x,n,x,n
Cc1nn(Cc2ccc(C(=O)Nc3ccc(C(=O)OC(C)C)cc3)o2)c(C)c1Cl,x,1.6µM,n,n,n
Cc1cccc(N2CCN(C(=O)CCC(=O)N3CC(C)Oc4ccccc43)CC2)c1C (centres undefined),n,u,n,n,n
Cc1ccc(C(=O)N/N=C/c2ccc(-c3cccc(Cl)c3)o2)cn1,n,5µM,n,7.1µM,n
c1ccc(CSCc2cn3ccccc3n2)cc1,n,12.6µM,n,n,n
CCOC(=O)c1ccc(NC(=S)NCc2ccco2)cc1,n,10µM,u,n,n
CC(C)C[C@H](NC(=O)c1nc[nH]c1C(=O)NCc1ccc(CNC(=O)OC(C)(C)C)cc1)C(=O)OCc1ccccc1,n,11µM,n,u,n
CCOC(=O)c1sc(NC(=O)/C=C/c2ccc(F)cc2)nc1C,n,n,n,n,n
SMILES,ERG-DNA inh,RORgamma inh,a7 integrin act,Gal4-VP16 FLuc,Giardia kill
O=C(CCCc1ccc(-c2ccccc2F)cc1)Nc1ccc(O)cc1,x,1.58µM,x,4.47µM,x
Cc1cc(C)cc(NC(=S)NN)c1,n,7.9µM,n,u,n
COc1ccc(NS(=O)(=O)c2ccc3c(c2)N(C(C)=O)CCO3)c(OC)c1,n,n,n,n,n
S=c1[nH]nc(COc2ccc(Cl)cc2)n1-c1ccc(Cl)cc1,n,5.6µM,u,u,n
Oc1cccc(NC(=S)Nc2ccc(SC(F)F)cc2)c1,n,n,n,n,n
CCC(=O)C(C(=O)OC)[C@H](CCc1ccccc1)NC(=O)OC (some centres undefined),x,n,x,n,x
Cc1nc2ccccc2n1CC(=O)NC1CCCCCC1,n,n,n,20µM,n
Cc1ccc(C(=O)N/N=C\c2cc3c(cc2Br)OCO3)cn1,n,n,n,n,n
FC(F)(F)c1cccc(NC(=S)NC(c2ccccc2)c2ccccc2)c1,n,7.1µM,n,6.3µM,n
COCCN(C(=S)Nc1cccc(C)c1)C(C)c1cccnc1 (centres undefined),n,11µM,n,n,n
CCCNC(=S)NNC(=O)c1cc(C2CC2)nc2ccccc12,n,11µM,n,10µM,n
